# Results filed as inconclusive are left out. Active and inactive are the calls of the source. Calls follow the shape of the dose curve; as a rule, active = well fitted cell-killing curve with a large enough effect; inconclusive = small, poorly fitted or top-dose-only effect, or effect the other way; inactive = no such curve, though single readings can be large or run the other way.
# Experiment: Quantitative High-Throughput drug screen in 47 multiple myeloma cell lines against the NCATS MIPE library collection: UTMC2_PLB cell viability assay (AID 1919868); also: nearly all actives have a fitted effect of over 55% in size
# Settings: CellTiter-Glo ATP luminescence, 48 h; viability (% of DMSO control): at 45.8 µM (top of the series)
# In short: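 500 cells/well per myeloma line exposed to pinned MIPE 4.0 compounds for 48 h at 37 °C, 5% CO2. Viability read as ATP by CellTiter-Glo luminescence, normalised to DMSO-only (100%) and media-only (0%) wells.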
# Potency is read from the fitted curve at half-maximal effect.
SMILES,Potency,viability (% of DMSO control)
C1=C2CCCN[C@H]2[C@@H]2C[C@H]1[C@@H]1CCCCN1C2,inactive,–
CO[C@H]1CCC(O[C@H]2C[C@H]([C@]3(C)CC[C@]4(C[C@H](O)[C@@H](C)[C@@H]([C@@H](C)C=C(C)C(=O)[C@H](C)C[C@H](C)C(=O)O)O4)O3)O[C@]3(O[C@@H]([C@H]4O[C@@](O)(CO)[C@H](C)C[C@H]4C)C[C@H]3C)[C@H]2C)O[C@H]1C (stereo partly specified),0.469 µM (active),–
COC1=CC(C)=C[C@@H](C)[C@@H](O)[C@@H](C)CC(C)=CC=C[C@H](OC)[C@H]([C@@H](C)[C@@H](O)[C@H](C)[C@@]2(O)C[C@@H](O)[C@H](C)[C@@H](C(C)C)O2)OC1=O,0.001 µM (active),–
O=c1[nH]c2ccc(Cl)cc2c(N[C@@H]2CN3CCC2CC3)c1-c1nc2ccccc2[nH]1,0.332 µM (active),–
COc1ccc(N(C(=O)Oc2c(C)cccc2C)c2ccnc(Nc3ccc(N4CCN(C)CC4)cc3)n2)c(OC)c1,–,84% (active)
C[C@H]1CCCC=CC2C[C@H](O)C[C@@H]2[C@H](O)C=CC(=O)O1 (stereo partly specified),inactive,–
CC1=C(O)C(=O)C=C2C1=CC=C1[C@@]2(C)CC[C@@]2(C)[C@@H]3C[C@](C)(C(=O)O)CC[C@]3(C)CC[C@]12C,1.48 µM (active),–
CCN1CCN(C(=O)Cc2ccc(Nc3ncc(F)c(Nc4ccc(C(=O)Nc5ccccc5Cl)cc4)n3)cc2)CC1,1.32 µM (active),–
CC(C)[C@]12O[C@@H]1[C@@H]1O[C@]13[C@]1(O[C@H]1C[C@@H]1C4=C(CC[C@@]13C)C(=O)OC4)[C@H]2O,inactive,–
O=c1[nH]c2ccccc2n1C1CCN(Cc2ccc(-c3[nH]c4cc5ncnc5cc4nc3-c3ccccc3)cc2)CC1,13.2 µM (active),–
CCCC[N+]1(C)[C@H]2CC(OC(=O)[C@H](CO)c3ccccc3)C[C@H]1[C@H]1O[C@H]12 (stereo partly specified),inactive,–
O=C(Nc1ccncc1)C(=O)c1cn(Cc2ccc(Cl)cc2)c2ccccc12,0.0132 µM (active),–
COCC1(CO)C(=O)C2CCN1CC2 (stereo unspecified),11.8 µM (active),–
C=CCON=C(C[C@H]1O[C@@H]2O[C@]3(C)CC[C@@H]4[C@H](C)CC[C@@H]([C@H]1C)[C@@]24OO3)[C@H]1O[C@@H]2O[C@]3(C)CC[C@H]4[C@H](C)CC[C@@H]([C@@H]1C)[C@@]24OO3,0.372 µM (active),–
COc1ccc2c(c[n+](C)c3c4cc5c(cc4ccc23)OCO5)c1OC,5.26 µM (active),–
Cc1[nH]nc2ccc(-c3cncc(OC[C@@H](N)Cc4c[nH]c5ccccc45)c3)cc12,0.372 µM (active),–
CC(C)(O)C=CC(=O)[C@](C)(O)[C@H]1[C@H](O)C[C@]2(C)[C@@H]3CC=C4[C@@H](C=C(O)C(=O)C4(C)C)[C@]3(C)C(=O)C[C@@]12C,0.0418 µM (active),–
CC[C@@H]1[C@@H](C)O[C@@](O)([C@@H](C)[C@H](O)[C@H](C)[C@H]2OC(=O)C=CC=C[C@@H](C)[C@@H]([C@@H](C)[C@@H](O)[C@H](C)[C@@]3(O)C[C@H](O[C@H]4C[C@H](O)[C@H](O)[C@H](C)O4)[C@H](CC)[C@@H](C)O3)OC(=O)C=CC=C[C@@H]2C)C[C@H]1O[C@H]1C[C@H](O)[C@H](O)[C@H](C)O1,1.05 µM (active),–
CC[C@@]1(O)C(=O)OCc2c1cc1n(c2=O)Cc2cc3ccccc3nc2-1,0.0166 µM (active),–
CN1CCN(c2ccc([N+](=O)[O-])c3no[n+]([O-])c23)CC1,18.7 µM (active),–
CC=C(C)C(=O)O[C@H]1C(C)=C2[C@@H]3OC(=O)[C@@](C)(O)[C@@]3(O)[C@@H](OC(=O)CCC)C[C@](C)(OC(C)=O)[C@@H]2[C@@H]1OC(=O)CCCCCCC,0.743 µM (active),–

# — PubChem BioAssay (NCATS)
